Inconclusive results are not listed. Active and inactive are the calls of the source. Calls follow the shape of the dose curve; as a rule, active = well fitted inhibition curve with a large enough effect; inconclusive = small, poorly fitted or top-dose-only effect; inactive = flat fitted curve, though single readings scatter.
System: KB-3-1
Assay: Cytotoxic Profiling of Annotated Libraries Using Quantitative High-Throughput Screening (AID 1296008); also: nearly all actives have a fitted effect of over 60% in size
Details: Five cell lines viability, CellTiter-Glo ATP luminescence, 48-72 h; max response: hits give low values
Outline: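 Cytotoxicity was measured as CellTiter-Glo ATP luminescence, read after 10 min at room temperature. Compound treatment of the cells lasted 48 or 72 hr at 37 degrees Celsius in a qHTS format.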
% is scaled to controls: 0 for no effect and ±100 for the full control effect.

Compound	max response
CCOC(=O)[C@H](CCc1ccccc1)N[C@H]1CCCN2CCC[C@@H](C(=O)O)N2C1=O	1.33% (inactive)
CC(CC(c1ccccc1)c1ccccc1)NC(C)(C)C (stereo unspecified)	-0.893% (inactive)
O=C(Nc1cccc(C(F)(F)F)c1)Nc1ccc(Br)cc1-c1nn[nH]n1	7.51% (inactive)
Cc1cc(Nc2ccccc2C(=O)O)ccc1Cl	-5.19% (inactive)
CN1CCN(C2=Nc3ccccc3Cc3ccccc32)CC1	2.98% (inactive)
CC(CCC1(O)OC2CC3C4CC=C5CC(O[C@@H]6O[C@H](CO)[C@@H](O[C@@H]7O[C@@H](C)[C@H](O)[C@@H](O)[C@H]7O)[C@H](O)[C@H]6O[C@@H]6O[C@@H](C)[C@H](O)[C@@H](O)[C@H]6O)CCC5(C)C4CCC3(C)C2C1C)CO[C@@H]1O[C@H](CO)[C@@H](O)[C@H](O)[C@H]1O (stereo partly specified)	6.64% (inactive)
CC(=O)OC[C@H]1O[C@@H](O[C@H]2[C@H](O)[C@@H](OC(=O)c3ccccc3C(=O)O)[C@H](O)O[C@@H]2COC(C)=O)[C@H](O)[C@@H](OC(=O)c2ccccc2C(=O)O)[C@@H]1O	-12.2% (inactive)
O=C(Cn1c(=O)sc2ccc(Cl)cc21)N1CCN(CCO)CC1	2.82% (inactive)
CC(=O)O[C@H]1C[C@@H]2CC[C@@H]3[C@H](CC[C@@]4(C)[C@H]3C[C@H](N3CC[N+](C)(C)CC3)[C@@H]4OC(C)=O)[C@@]2(C)C[C@@H]1N1CC[N+](C)(C)CC1	-0.194% (inactive)
Cc1c(N)nc(C(CC(N)=O)NCC(N)C(N)=O)nc1C(=O)NC(C(=O)NC(C)C(O)C(C)C(=O)NC(C(=O)NCCc1nc(-c2nc(C(=O)NCCCN[C@@H](C)c3ccccc3)cs2)cs1)C(C)O)C(O[C@@H]1O[C@@H](CO)[C@@H](O)[C@H](O)[C@@H]1O[C@H]1O[C@H](CO)[C@@H](O)[C@H](OC(N)=O)[C@@H]1O)c1cnc[nH]1 (stereo partly specified)	-0.767% (inactive)
CN[C@@H]1CCc2[nH]c3ccc(C(N)=O)cc3c2C1	-3.81% (inactive)

Reference: PubChem BioAssay (NCATS)
